Assay results reported in PubChem BioAssay (NCI).
About 83,000 compounds went through this panel and 20% of them were active in at least one assay; those are over-represented in the sample as a whole.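 The test compound was applied at a single concentration to cells in 96-well plates for 48 hours, and percent growth was recorded.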 Calls of active or inactive are those of the source. How the source made its calls: active means growth percent below 10; inactive means the rest.

Tests used:
Assay in all cases: NCI-60 one-dose screen, 48 h (100 = growth as untreated, 0 = no growth, -100 = all killed)
Settings in all cases: 10 µM unless noted
[1] = test system: RPMI-8226 leukemia
[2] = test system: OVCAR-8 ovarian
[3] = test system: OVCAR-5 ovarian
[4] = test system: OVCAR-4 ovarian
[5] = test system: SK-OV-3 ovarian
[6] = test system: IGROV1 ovarian
[7] = test system: HS 578T breast
[8] = test system: NCI/ADR-RES ovarian
[9] = test system: T-47D breast
[10] = test system: OVCAR-3 ovarian

Measured: growth

CNC(=O)c1cc(-c2ccc(NC(=O)Nc3ccc(N4CCOCC4)c(C(F)(F)F)c3)cc2)nc2cccnc12
inactive: [2] 49.9% | [3] 91.4% | [4] 49.3% | [5] 93.4% | [6] 57.5% | [7] 32.2% | [8] 68.6% | [9] 39.6%
active: [1] 9.25%

COc1cccc(-c2nn(-c3ccccc3)cc2-c2ccnc(N3CCN(C(=O)Nc4ccc(F)cc4)CC3)c2)c1
inactive: [1] 21.4% | [2] 48.8% | [3] 97.6% | [4] 51.2% | [5] 107% | [6] 79.1% | [7] 85.8% | [8] 33.4%
active: [9] 3.31%

CN(C)CCCNc1c2ccc(Cl)cc2nc2c1oc1ccc(Cl)cc12
inactive: [5] 60.5% | [7] 60.9% | [9] 84.4%
active: [1] -27.2% | [2] -78.6% | [3] -7.04% | [4] 0.544% | [6] -64.3% | [10] -52.6% | [8] 2.92%

CCOc1ccc([C@H]2C(C(=O)c3ccc(Cl)cc3)C3(N[C@@H]2c2ccccc2)C(=O)Nc2ccc(Br)cc23)cc1 (some centres not stated)
inactive: [1] 23.5% | [2] 38% | [3] 51.2% | [4] 45.5% | [5] 58.6% | [6] 13.5% | [7] 46.1% | [8] 64.7% | [9] 31.4%
active: [10] -29.5%

CCCC(=O)NC(c1ccc(N(CC)CC)cc1)c1cc(C)c2cccnc2c1O (configuration not stated)
active: [8] 6.31%
inactive: [1] 22.6% | [2] 20.5% | [3] 58% | [4] 40.3% | [5] 42% | [6] 14.1% | [10] 18.6% | [7] 50% | [9] 26.3%

O=C(CSc1nccc(=O)[nH]1)Nc1ccc(-c2nc3ccccc3[nH]2)cc1
inactive: [1] 109% | [2] 103% | [3] 109% | [4] 112% | [5] 103% | [6] 102% | [10] 123% | [7] 119% | [8] 111% | [9] 106%

CC(C)(C)OC(=O)N1C(=O)c2c(c3c4ccccc4[nH]c3c3ccc4ccccc4c23)C1=O
inactive: [1] 45.4% | [2] 60.7% | [3] 63.8% | [4] 77.4% | [5] 45.7% | [6] 52.7% | [7] 49.7% | [8] 75.5% | [9] 32.6%

COc1ccc(NC2=C(Cl)C(=O)C(C)=C(C)C2=O)cc1OC
inactive: [1] 88.7% | [2] 97.5% | [3] 103% | [4] 22% | [6] 39.7% | [10] 95.6% | [7] 91.2% | [9] 23.5%

C/C(=C(/c1ccc(Cl)cc1)c1ccc(OCCN)cc1)c1ccc(C)cc1
inactive: [1] 96.5% | [2] 100% | [3] 101% | [4] 97% | [6] 100% | [10] 105% | [7] 96.7% | [8] 111% | [9] 96.8%

CN1C(=O)N(c2ccccc2)C2N=C(N/N=C/c3ccccc3)SC21 (configuration not stated)
inactive: [1] 22.5% | [2] 25.7% | [3] 35.1% | [4] 68.3% | [6] 38.2% | [10] 13.2% | [8] 30.7% | [9] 32.6%
active: [7] 2.36%

COc1ccc(Cc2nn(CC(=O)N/N=C/c3ccc(Cl)cc3)c(=O)c3c(C)noc23)cc1
inactive: [1] 87.4% | [2] 61.9% | [3] 97.3% | [4] 59.2% | [6] 82.1% | [10] 107% | [7] 22.1% | [9] 58.9%

N/C(=N\c1nc2c(Cl)cc(Cl)cc2s1)C(Cl)(Cl)Cl
inactive: [1] 15.4% | [2] 68.3% | [3] 69.5% | [4] 67.9% | [6] 57.8% | [7] 22.1% | [8] 68.3% | [9] 32.3%
active: [10] -9.72%

COc1ccc(NC2=CC(=O)C(C)=C(C)C2=O)cc1
inactive: [1] 73.3% | [2] 79.1% | [3] 109% | [4] 43.8% | [6] 89.3% | [7] 110% | [9] 67.5%
active: [10] 9.94%

CCOC(=O)c1csc(NC(=O)CSc2nc3sc4c(c3c(=O)n2-c2ccc(Cl)cc2)CCCC4)n1
inactive: [1] 92.5% | [2] 97.6% | [3] 97.9% | [4] 103% | [6] 89.6% | [10] 138% | [7] 97.3% | [8] 107% | [9] 87%

Cc1ccc(C(=O)Nc2cccc(C(F)(F)F)c2)cc1Nc1nc(-c2cnccn2)nc2c1cnn2C
inactive: [1] 61.8% | [2] 77.3% | [3] 39.2% | [4] 83.7% | [6] 52.7% | [10] 97.9% | [7] 51.2% | [8] 75.6% | [9] 74.5%

Nc1cc(-c2c[nH]c3ccccc23)nc2cc(-c3c[nH]c4ccccc34)nn12
inactive: [1] 35.9% | [2] 64.3% | [3] 51% | [4] 65.1% | [6] 57.2% | [10] 92.4% | [7] 81.1% | [8] 59% | [9] 68.7%

O=C1Nc2cc(Cl)ccc2/C1=C\c1ccc(OCc2ccc([N+](=O)[O-])cc2)cc1
inactive: [1] 55.6% | [2] 78.8% | [3] 93.3% | [4] 43.6% | [6] 64.5% | [10] 87.8% | [7] 60.9% | [8] 73.3% | [9] 51.9%

Cc1cc(C(=O)Nc2sc3c(c2C(N)=O)CCC(=O)C3)ccc1OCCN1CCCCC1
inactive: [1] 85.7% | [2] 101% | [3] 119% | [4] 108% | [6] 91% | [10] 97.7% | [7] 102% | [9] 89.4%

CC(=O)Oc1ccccc1C(=O)Nc1ccc(C(=O)/C=C/c2cccs2)cc1
inactive: [1] 96.2% | [2] 107% | [3] 109% | [4] 104% | [6] 116% | [10] 122% | [7] 120% | [8] 106% | [9] 100%

CO/N=C1\CCc2c(sc(NC(=O)c3cccc(C(F)(F)F)c3)c2C(N)=O)C1
inactive: [1] 35.4% | [2] 20.9% | [3] 41.4% | [6] 11.9%
active: [4] -45.4% | [10] 7.66% | [7] 5.79% | [9] -18.5%

O=C(CSc1nnc(-c2ccc3nc(-c4ccc(Cl)cc4)[nH]c3c2)o1)Nc1ccc(C(=O)/C=C/c2ccc(Cl)cc2)cc1
active: [1] 4.95%
inactive: [2] 97.1% | [3] 108% | [4] 101% | [6] 85.5% | [10] 121% | [7] 89% | [8] 105% | [9] 87.1%

O=C(N/N=C/c1ccco1)c1[nH]c2ccc(Br)cc2c1-c1ccccc1
active: [1] 8.9% | [2] 5.2%
inactive: [3] 36.7% | [4] 58.5% | [6] 18.5% | [10] 21.5% | [7] 31.6% | [8] 20.5% | [9] 60.7%

COc1cc(-c2ccc3ncnc(NC(C)c4ccccc4)c3c2)cnc1OC (configuration not stated)
active: [6] -23.2% | [9] 1.57%
inactive: [1] 26.5% | [2] 55.2% | [3] 42.8% | [4] 49% | [10] 25.2% | [7] 21.1% | [8] 58.8%

CC1=C(C)C(=O)C(Nc2ccccc2)=C(Cl)C1=O
active: [4] -97.9% | [6] 9.69% | [9] -38.9%
inactive: [1] 53.6% | [2] 94.9% | [3] 104% | [10] 102% | [7] 101%

Cn1c(SCC(=O)c2cccs2)nc2ccccc2c1=O
inactive: [1] 81.7% | [2] 97.5% | [3] 109% | [4] 92.9% | [6] 74.8% | [10] 98% | [7] 90.8% | [9] 54.2%

COc1ccc([C@@H]2c3[nH]c4ccccc4c3CC3C(=O)N(C4CCN(Cc5c(F)cccc5F)CC4)CC(=O)N32)c(OC)c1 (some centres not stated)
inactive: [1] 41.3% [5.26 µM] | [2] 73.4% [5.26 µM] | [3] 76.7% [5.26 µM] | [4] 69.4% [5.26 µM] | [6] 39.8% [5.26 µM] | [10] 64.1% [5.26 µM] | [7] 45.1% [5.26 µM] | [9] 47.1% [5.26 µM]

c1ccc2c(NCCCN3CCOCC3)c3oc4ccccc4c3nc2c1
active: [1] -14.4% | [2] -71.7% | [3] 1.26% | [4] 7.86% | [6] -16.7% | [10] -19.6% | [7] 5.28% | [8] 7.98%
inactive: [9] 21.1%

Clc1ccc(Cc2nnc3sc(-c4cccnc4)nn23)cc1
inactive: [1] 97.5% | [2] 96.6% | [3] 94.7% | [4] 94.2% | [6] 95.4% | [10] 107% | [7] 101% | [8] 81.3% | [9] 89.2%

O=C(CCN1C(=O)/C(=C/c2ccccc2)SC1=S)N1CCOCC1
inactive: [1] 67.7% | [2] 99.6% | [3] 94.8% | [4] 101% | [6] 88.5% | [10] 110% | [7] 100% | [8] 98.8% | [9] 65.7%
